TEAD-YAP block: TEAD-YAP interaction inhibition, primary screen, TEAD-YAP interaction inhibitor project, luminescence, HEK-TIYL cells; TEAD-Gal4/YAP UAS-luciferase luminescence; inhibition, % at 9.12 µM; 640,000 tested, 1.4% active; AID 1259422, 2018; in the data active = inhibition above about 32%;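 note: 0% = median of test compound wells and 100% = reference inhibitor wells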
MITF inh: MITF inhibitors, primary screen, biochemical, AlphaScreen, human; 650,000 tested, 0.91% active; AlphaScreen MITF homodimerization, bead proximity signal; AID 1259374, 2018; inhibition, % at 2.6 µM; Microphthalmia-associated transcription factor (Homo sapiens), O75030; in the data active = inhibition above about 50%;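 note: 0% = vehicle wells with protein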
GPR151 activ: activators of human GPR151, primary screen, cell-based, PathHunter beta-arrestin, luminescence; G-protein coupled receptor 151 (Homo sapiens), Q8TDV0; PathHunter beta-arrestin GPR151 cells; activation, % at 11.2 µM; 650,000 tested, 1% active; in the data active = activation above about 4.9%;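 note: 0% = median of compound wells and 100% = cells with positive control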
FBW7 activator: FBW7 E3 ligase activators, primary screen, biochemical, AlphaScreen, human | AlphaScreen FBW7–phospho-cyclin E peptide binding, activator screen | normalized activity (activation), % at 26.1 µM | 650,000 tested, 0.13% active | F-box/WD repeat-containing protein 7 (Homo sapiens), Q969H0 | AID 1259310, 2017; in the data active = normalized activity above about 1.9%;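 note: purified mutant Fbw7 with reduced substrate affinity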
Target sequence (Q969H0 whole entry, looked up): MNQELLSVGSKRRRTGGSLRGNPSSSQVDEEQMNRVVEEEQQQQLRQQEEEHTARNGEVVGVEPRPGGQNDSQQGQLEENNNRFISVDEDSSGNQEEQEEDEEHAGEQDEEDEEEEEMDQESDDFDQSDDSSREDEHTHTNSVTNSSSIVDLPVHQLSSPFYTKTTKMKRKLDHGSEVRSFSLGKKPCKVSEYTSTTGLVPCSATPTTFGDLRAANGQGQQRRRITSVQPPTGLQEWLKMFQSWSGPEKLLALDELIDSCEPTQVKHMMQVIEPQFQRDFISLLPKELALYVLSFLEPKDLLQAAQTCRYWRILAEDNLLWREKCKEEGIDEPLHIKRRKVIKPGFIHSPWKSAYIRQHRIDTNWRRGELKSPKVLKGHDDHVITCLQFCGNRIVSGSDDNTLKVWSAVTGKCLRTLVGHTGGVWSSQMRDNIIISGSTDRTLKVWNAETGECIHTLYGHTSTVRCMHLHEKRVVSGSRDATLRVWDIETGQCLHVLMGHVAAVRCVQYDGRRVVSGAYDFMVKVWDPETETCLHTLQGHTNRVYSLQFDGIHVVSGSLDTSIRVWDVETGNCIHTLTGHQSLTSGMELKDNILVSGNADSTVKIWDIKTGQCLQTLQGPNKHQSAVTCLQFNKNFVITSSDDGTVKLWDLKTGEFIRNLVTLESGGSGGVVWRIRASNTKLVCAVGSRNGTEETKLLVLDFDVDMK
MITF inh conf: MITF inhibitors, retest of hits, confirmation, biochemical, AlphaScreen, triplicate; shares compounds with MITF inh; AlphaScreen MITF homodimerization, biotin/His-MITF beads; 4,700 tested, 16% active; AID 1259372, 2018; inhibition, % at 2.6 µM;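 active = inhibition above a cutoff derived from the DMSO control wells, cut at about 28% in these data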;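 note: 0% = MITF dimer wells with DMSO only; inhibitors lower the bead chemiluminescence by keeping MITF from dimerizing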
AlphaScreen intf2: AlphaScreen optical interference compounds, counter-screen for MITF inhibitor project, biochemical, triplicate; shares compounds with MITF inh; LysRS AlphaScreen counterscreen, signal interference; inhibition, % at 2.6 µM; 4,700 tested, 7.6% active;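 active = inhibition above a cutoff derived from the DMSO control wells, cut at about 30% in these data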
The depositor's hits bear a star; · = no result given. An excerpt weighted towards active compounds, which were near 3.5% of everything screened.

SMILES | TEAD-YAP block | MITF inh | GPR151 activ | FBW7 activator | MITF inh conf | AlphaScreen intf2
OC(CN1CCN(Cc2ccccc2)CC1)CN1c2ccccc2Sc2ccccc21 (configuration not stated) | 5.0 | 56.4* | 2.9 | -0.6 | 5.6 | -0.3
O=C1CCCN1CCP(=O)(O)CN1CCCC1=O | 5.2 | 14.2 | 1.5 | 0.0 | · | ·
Clc1ccc(CN2CCN(Cc3cccnc3)CC2)cc1 | -5.2 | 84.4* | 0.6 | -0.1 | 8.6 | 11.8
CCS(=O)(=O)N1CCN(Cc2cccc(OC)c2)CC1 | 13.5 | 56.5* | -0.9 | -0.1 | 9.6 | 17.5
O=C1/C(=C/c2ccc3c(c2)OCO3)COc2ccccc21 | -13.2 | 13.7 | 2.3 | 0.0 | · | ·
O=C1C(=C2C=CN(CCc3ccccc3)C=C2)C(=O)c2ccccc21 | -64.5 | -6.7 | -0.8 | -0.1 | · | ·
CCOCC(=O)Nc1cc([N+](=O)[O-])ccc1OC | 3.9 | 7.9 | 1.1 | 0.1 | · | ·
COc1ccc(CN2CCN(C3CCCC3)CC2)c(OC)c1OC | -3.4 | 52.3* | 0.5 | -0.1 | 0.8 | 9.0
O=C(NC1CCN(S(=O)(=O)c2ccc(F)cc2)CC1)c1ccco1 | -1.1 | -11.7 | -0.3 | 0.1 | · | ·
COc1ccccc1C(=O)NC(=S)Nc1ccccc1C(=O)O | 22.0 | -4.4 | -2.0 | 0.1 | · | ·
COc1ccc(OC)c(CN2CCN(Cc3cc(OC)ccc3OC)CC2)c1 | -1.6 | 57.1* | 2.6 | -0.1 | -3.5 | -3.3
O=C1NC2(CCN(C(=O)Cn3cnc4ccccc4c3=O)CC2)Oc2ccccc21 | 5.6 | -13.7 | -0.5 | 0.1 | · | ·
COC(=O)c1cn(NC(=O)C(c2ccccc2)C2CCCC2)c(=O)c2ccccc12 (configuration not stated) | -6.2 | -10.8 | -0.6 | -0.1 | · | ·
COCCN(CCOC)S(=O)(=O)c1ccc(C(=O)Nc2nc(-c3ccc(OC)cc3)cs2)cc1 | 1.1 | -6.8 | -1.2 | -0.1 | · | ·
O=C(Nc1ccc(F)cc1)c1cnc(N2CCN(c3ccccn3)CC2)c2ccccc12 | 0.0 | 16.5 | -0.1 | -0.1 | · | ·
Cc1cccc(N(Cc2ccccc2F)S(C)(=O)=O)c1 | 1.0 | 7.0 | 0.3 | 0.6 | · | ·
CCOC(=O)C1C(=O)CC(C)(O)C(C(=O)OCC)C1c1ccc(C)cc1 (configuration not stated) | 12.6 | 8.4 | -0.2 | -0.2 | · | ·
Cc1cc(Cl)c(OCCOCCN2CCN(C)CC2)c(Br)c1 | 1.4 | 77.5* | -0.1 | 0.0 | 16.2 | 17.0
O=[N+]([O-])c1cc([N+](=O)[O-])c2cc[nH]c2c1 | -1.9 | 69.1* | 0.1 | -0.1 | 0.2 | 3.6
Clc1cc2c(c3ncccc13)OCN(Cc1ccccn1)C2 | 5.5 | 114.5* | 0.6 | -1.4 | 65.1* | 87.8*
Cc1cc(Br)c(S(=O)(=O)N2CCCCC2)cc1C | 1.4 | 12.1 | -1.3 | 0.3 | · | ·
O=C(CN(C(=O)CNC(=O)c1cccs1)c1ccc2c(c1)OCO2)NC1CCCCC1 | 2.0 | 16.7 | 0.0 | 0.3 | · | ·
CCCCNC(=O)C1CCN(c2c3c(nc4ncnn24)CCC3)CC1 | 5.1 | 5.4 | -0.5 | 0.0 | · | ·
O=C(c1ccc(F)cc1)N1CCN(Cc2ccc(Br)cc2)CC1 | 11.7 | 61.6* | 1.4 | 0.0 | 6.7 | 15.0
COc1ccc(N2C(=O)CC(NC3CCC(C)CC3)C2=O)cc1 (configuration not stated) | 8.9 | -0.4 | -0.1 | 0.1 | · | ·
SMILES | TEAD-YAP block | MITF inh | GPR151 activ | FBW7 activator | MITF inh conf | AlphaScreen intf2
COc1ccc(CN2CCN(Cc3ccccc3C(F)(F)F)CC2)c(OC)c1 | 7.1 | 77.6* | -0.1 | 0.5 | 16.3 | 14.1
CCOC(=O)C1=CN(Cc2ccc(OC)cc2)C=C(C(=O)OCC)C1c1ccc(OCc2ccccc2)cc1 | -5.2 | -3.9 | 1.9 | 0.1 | · | ·
O=[N+]([O-])c1ccc(N2CCN(Cc3ccncc3)CC2)cc1 | 8.2 | 60.8* | 0.6 | 0.1 | -0.3 | -0.7
COc1cc([N+](=O)[O-])ccc1NC(=O)CC(C)=O | -2.3 | -5.5 | 2.7 | -0.1 | · | ·
COc1cc(OC)c(OC)cc1CN1CCN(Cc2cc(OC)c(OC)cc2OC)CC1 | -0.2 | 70.6* | -0.2 | -0.1 | -4.5 | 10.4
O=C(CN1CCc2ccccc2C1)Nc1ccc(C(=O)N2CCCCC2)cc1 | -16.4 | 59.7* | 1.7 | 0.0 | 11.5 | 18.9

Screening results from PubChem BioAssay.
